# About 3,700 (1%) of roughly 370,000 compounds were called active. The sample as a whole holds a higher share of actives than the screen did. A number with no mark means an inactive call.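 How the source made its calls: active means activation above the mean over all tested compounds plus 3 SD (cut at about 0.9% in these data); inactive means the rest.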
# Test system: Nuclear hormone receptor DAF-12 (Strongyloides stercoralis)
# Assay: S. stercoralis DAF-12 nuclear receptor activators, primary screen, cell-based, luminescence, HEK293, GRIP1 co-expression, lit1-tk-luc (AID 652126);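 further: 0% = DMSO-only wells and 100% = 3 µM delta7-dafachronic acid wells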
# Details: HEK293 ssDAF-12/GRIP1 lit1-tk-luc reporter, at 6.8 µM, hits give high values, % of 3 µM dafachronic acid response
row,Compound,activation
1,c1ccc(Cc2c(-c3ccco3)nc3c4ccccc4ccn23)cc1,3.52% (active)
2,C=CCn1c(=O)c(C(=O)Nc2ncccc2O)c(O)c2ccccc21,-0.42%
3,CC(C)(C)OC(=O)NCCc1ccccc1/C=C/S(=O)(=O)NCc1ccc(F)cc1,-0.76%
4,CCCCNc1cccc2c1S(=O)(=O)N[C@@H](C)CO2,-0.23%
5,O=C(CSc1nnc(COc2ccccc2)n1-c1ccc(Cl)cc1)Nc1ccc2c(c1)OCO2,-0.91%
6,COc1ccccc1OCc1nc2ccccc2s1,2.57% (active)
7,COc1ccc(C2CC=C(C(=O)O)C(c3ccccc3F)N2S(=O)(=O)c2ccc(C)cc2)cc1OC (stereo not drawn),1.37% (active)
8,Cc1c[nH]c2cccc(-c3ccc(Cl)cc3)c12,-0.3%
9,COc1ccc2nc(-c3ccccn3)ccc2c1,0.98% (active)
10,Cc1cc(C(=O)NN=C/C=C/c2ccco2)n[nH]1,-0.85%
11,O=C(Nc1nnc(-c2ccccc2)o1)c1cccc(S(=O)(=O)N2CCOCC2)c1,-0.75%
12,CN(C)/C=C1\C=C(c2ccccc2)OC1=O,-0.4%
13,CC(c1c[nH]c2ccccc12)c1c(-c2ccccc2)n(C)c2ccccc12 (stereo not drawn),-0.45%
14,O=C(CN(C(=O)CCC(=O)Nc1nccs1)c1ccc(F)cc1)NCc1ccc2c(c1)OCO2,-0.97%
15,Cc1cccc(S(=O)(=O)N2CN(CC3CCCO3)c3nc4ccccc4nc32)c1 (stereo not drawn),-0.43%
16,CCC(=O)Nc1ccc2c(c1)C(=O)N(C)[C@H]1CC[C@H](CC(=O)NCCOC)O[C@@H]1CO2,-1.05%
17,C=CCN1C(=O)[C@H](CC(=O)NCCCN2CCCC2=O)[C@@]2(C(=O)OCC)CCCC=C12,-0.32%
18,CC(OC(=O)c1cc2ccccc2o1)C(=O)Nc1ccc(N2CCOCC2)cc1 (stereo not drawn),-1.36%
19,Cc1nc2ccccc2n1CC(O)c1ccccc1 (stereo not drawn),-1.14%
20,CC(C)(C)c1ccc(C(=O)Nc2cc(Cl)c(Br)cc2C(=O)O)cc1,-1.31%

row,Compound,activation
1,NNC(=O)C1CCCn2c1nc1sc3c(c1c2=O)CCCC3 (stereo not drawn),1.14% (active)
2,Cc1nc2ccc(S(=O)(=O)NCC(=O)O)cc2s1,-0.93%
3,CCOC(=O)c1nn(-c2cccc(C)c2)cc1C(=O)c1ccccc1,-0.86%
4,COc1ccc(O)c(C(=O)c2cnc3onc(C(C)C)c3c2)c1,-0.89%
5,COC[C@@H]1CCCN1c1ccc2c(c1)O[C@H](C)CCN(C1CC1)S2(=O)=O,-1.91%
6,Cc1ccccc1NC(=O)C1CCN(c2ncccn2)CC1,0.24%
7,O=C(Nc1ccccc1)O/N=C1/CCCc2occc21,-1.48%
8,CCCOc1ccc(Oc2c(Cl)cnn(Cc3cccc4ccccc34)c2=O)cc1,-1.41%
9,COc1ccc(C2CC(=O)n3c(nc4ccccc43)S2)cc1OC (stereo not drawn),-1.19%
10,CC(NC(=O)c1ccccc1C(=O)O)c1ccc(-n2ccnc2)cc1 (stereo not drawn),0.93% (active)
11,c1cncc(CNc2ccnc(-c3ccc4c(c3)OCO4)n2)c1,-1.42%
12,O=C(O)C1CCN(c2ccc([N+](=O)[O-])cc2[N+](=O)[O-])CC1,1.84% (active)
13,COc1ccccc1CNS(=O)(=O)c1cc(C(=O)NCc2ccccn2)c(Cl)cc1Cl,-1.13%
14,COC(=O)C[C@@H]1C=C[C@@H](NS(=O)(=O)c2cccc(OC)c2)[C@@H](CO)O1,-0.52%
15,COc1ccc(NCCc2ccccn2)cc1,1.17% (active)
16,Cc1cc(C)nc(NC(=S)N2CCN(c3ccc(C(F)(F)F)cn3)CC2)c1,-1.63%
17,Cc1ccc(-n2c(SCC(=O)Nc3ccc(S(=O)(=O)Nc4nccs4)cc3)nnc2-c2ccncc2)cc1,-1.76%
18,CCOC(=O)c1c(NC(=O)C2(C)Cc3ccccc3C(=O)O2)sc2c1CCCC2 (stereo not drawn),-1.31%
19,COc1cccc(-c2cnc(OC(C)(C)C)nc2OC(C)(C)C)c1,-1.2%
20,O=C(NC1CCCCN(Cc2cccc(C(F)(F)F)c2)C1=O)c1ccccc1I (stereo not drawn),-1.74%

row,Compound,activation
1,O=C(O)c1cccc(S(=O)(=O)N2CC=C(c3ccccc3)CC2)c1,-1.29%
2,COC(=O)[C@]12C[C@H](CC(=O)N3CCOCC3)C(=O)N(Cc3ccc(Cl)cc3Cl)C1=C[C@H](COCc1ccccc1)O[C@@H]2C,-0.98%
3,Cc1c(C(=O)NC2CCCCC2)oc2ccccc12,-0.81%
4,Cc1cc(C)cc(NC(=O)N2CCC(N(C)CCC(C)C)CC2)c1,-1.43%
5,COc1ccc(-n2c(SCC(=O)Nc3ccc4cn[nH]c4c3)nnc2-c2cccnc2)cc1,-1.16%
6,Oc1ccccc1-c1cc(-c2ccc(Cl)cc2)n[nH]1,3.08% (active)
7,COc1ccc(C=C(C#N)C#N)c(CSc2ccccn2)c1,2.1% (active)
8,Cc1ccc(-n2cc3ccc([N+](=O)[O-])cc3n2)cc1,1.77% (active)
9,Cn1c(-c2ccco2)nc2cc3ccccc3cc21,1.86% (active)
10,Cc1ccc(-n2c(SCC(=O)Nc3cccc4ccccc34)nnc2-c2ccco2)cc1,-0.86%
11,O=C(CNS(=O)(=O)c1ccccc1F)N1CCN(c2ccccn2)CC1,-1.72%
12,CCOC(=O)[C@]12CCCCC/C=C\1N(Cc1ccc(OC)cc1)C(=O)[C@H]2CC(=O)N1CCOCC1,-0.98%
13,O=C(c1cc(C2CCCCN2S(=O)(=O)c2ccccc2)on1)N1CCOCC1 (stereo not drawn),-1.54%
14,Cc1ccc(S(=O)(=O)C(C#N)c2nc3ccccc3nc2N2CCCC2)cc1C (stereo not drawn),-0.41%
15,COc1ccc(CCNC(=O)CSc2nc3c([nH]2)c(=O)n(C)c(=O)n3C)cc1,-1.12%
16,C=CCn1c(SCC(=O)Nc2ccc(NC(C)=O)cc2)nc2sc(C)c(C)c2c1=O,-1.09%
17,Cc1ccc(NC(=O)Nc2cccc(C(F)(F)F)c2)nc1,4.62% (active)
18,COc1ccc(C(=O)OCCN2CCN(C3CN(Cc4cn(Cc5ccccc5F)nn4)S(=O)(=O)C3)CC2)cc1OC (stereo not drawn),-1.83%

# Reference: PubChem BioAssay AID652126 (The Scripps Research Institute Molecular Screening Center, 2013)
